Assay results reported in ChEMBL document CHEMBL3988442, “University of Dundee, Small-Polar-MMV Screening Library” (2021).
For some of these results: Results with a measured potency or affinity are listed apart.

Columns and labels:
Parameters in all cases: scale not given: direction of the effect not stated beside the values
[1] = target: Protein translocase subunit SecA (Escherichia coli (strain K12)) (UniProt P10408); test: Assay to Identify E. coli SecA ATPase Inhibitors; format: functional; details: 30 µM
[2] = target: T1, Ubiquitin-activating enzyme e1, putative (Leishmania donovani (strain BPK282A1)) (UniProt E9BSI1); test: Leishmania donovani Ubiquitin Activating Enzyme (LdE1); format: functional; details: 30 µM
T1 sequence (whole entry): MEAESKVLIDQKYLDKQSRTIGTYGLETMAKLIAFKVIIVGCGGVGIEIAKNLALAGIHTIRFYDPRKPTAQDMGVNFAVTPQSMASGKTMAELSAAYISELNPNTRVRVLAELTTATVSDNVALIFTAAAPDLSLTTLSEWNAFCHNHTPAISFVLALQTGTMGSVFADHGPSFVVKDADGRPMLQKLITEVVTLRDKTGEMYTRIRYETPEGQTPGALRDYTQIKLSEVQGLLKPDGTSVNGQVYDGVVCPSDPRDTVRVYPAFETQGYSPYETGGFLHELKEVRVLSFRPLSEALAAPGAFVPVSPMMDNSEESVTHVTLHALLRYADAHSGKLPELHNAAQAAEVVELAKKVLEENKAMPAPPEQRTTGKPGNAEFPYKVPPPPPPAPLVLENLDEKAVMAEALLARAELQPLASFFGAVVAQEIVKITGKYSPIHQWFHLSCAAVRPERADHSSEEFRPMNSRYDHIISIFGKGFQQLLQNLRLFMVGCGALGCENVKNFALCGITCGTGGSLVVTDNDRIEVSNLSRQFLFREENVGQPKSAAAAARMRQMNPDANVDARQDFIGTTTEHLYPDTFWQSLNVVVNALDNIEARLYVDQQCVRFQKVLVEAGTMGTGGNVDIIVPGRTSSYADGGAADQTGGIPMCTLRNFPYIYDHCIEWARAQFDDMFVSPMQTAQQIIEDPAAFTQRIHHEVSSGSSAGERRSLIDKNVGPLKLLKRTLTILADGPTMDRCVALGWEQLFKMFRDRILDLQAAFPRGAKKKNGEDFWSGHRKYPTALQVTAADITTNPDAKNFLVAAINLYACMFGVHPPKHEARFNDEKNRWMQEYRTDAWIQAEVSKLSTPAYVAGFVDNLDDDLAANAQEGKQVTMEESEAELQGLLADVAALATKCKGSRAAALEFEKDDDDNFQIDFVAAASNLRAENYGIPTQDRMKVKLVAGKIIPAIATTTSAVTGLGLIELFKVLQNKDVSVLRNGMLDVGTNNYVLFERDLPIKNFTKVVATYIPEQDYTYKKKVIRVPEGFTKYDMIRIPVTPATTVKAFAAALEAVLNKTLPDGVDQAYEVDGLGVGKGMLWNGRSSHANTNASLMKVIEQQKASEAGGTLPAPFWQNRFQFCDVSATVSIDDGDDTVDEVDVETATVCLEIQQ

[3] = target: T2, Aspartate--tRNA(Asp/Asn) ligase (Mycobacterium tuberculosis (strain ATCC 25618 / H37Rv)) (UniProt P9WFW3); test: Assay for Asp RNA synthetase-1 from Mycobacterium tuberculosis; format: functional; details: 30 µM; also: in the data most compounds retested in dose-response had high values
T2 sequence (whole entry): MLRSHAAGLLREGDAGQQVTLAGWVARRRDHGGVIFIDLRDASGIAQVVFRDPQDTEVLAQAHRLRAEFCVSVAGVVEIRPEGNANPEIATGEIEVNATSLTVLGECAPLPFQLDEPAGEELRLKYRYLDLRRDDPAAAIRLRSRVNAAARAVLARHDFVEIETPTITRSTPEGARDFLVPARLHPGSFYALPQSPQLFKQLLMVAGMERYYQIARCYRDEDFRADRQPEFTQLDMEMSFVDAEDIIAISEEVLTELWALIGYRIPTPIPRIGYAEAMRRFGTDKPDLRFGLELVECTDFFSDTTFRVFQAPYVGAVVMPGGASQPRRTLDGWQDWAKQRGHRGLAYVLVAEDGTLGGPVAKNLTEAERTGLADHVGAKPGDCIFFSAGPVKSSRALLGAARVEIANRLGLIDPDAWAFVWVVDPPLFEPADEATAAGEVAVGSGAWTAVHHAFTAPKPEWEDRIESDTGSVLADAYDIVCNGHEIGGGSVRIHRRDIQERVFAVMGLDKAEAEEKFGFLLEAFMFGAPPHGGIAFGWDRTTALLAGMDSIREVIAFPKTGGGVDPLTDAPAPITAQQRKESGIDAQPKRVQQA

[4] = target: AMP-activated protein kinase, AMPK (Homo sapiens) (UniProt P54646+O43741+P54619+Q9UGJ0+Q9Y478+Q13131+Q9UGI9); test: AMP-dependent Kinase enzyme assay. An in vitro enzyme assay that detects ADP turnover that is directly proportional to AMPK activity. This uses naive AMPK that is activated during the assay with MK-8722; format: functional; details: 30 µM
[5] = target: Sialic acid-binding Ig-like lectin 9 (Homo sapiens) (UniProt Q9Y336); test: Hs-Siglec9 ALPHAscreen SOP 20170721; details: 10 µM
[6] = tested on: Trypanosoma cruzi; test: Trypanosoma cruzi phosphomannomutase and mannose-1-phosphate guanylyltransferase assay; format: functional; details: 10 µM
[7] = target: T3, Arginase-2, mitochondrial (Homo sapiens) (UniProt P78540); test: in vitro enzyme assay to detect the production of urea directly proportional to the activity of Arginase II; format: functional; details: 33.3 µM; also: in the data most compounds retested in dose-response had high values
T3 sequence (whole entry): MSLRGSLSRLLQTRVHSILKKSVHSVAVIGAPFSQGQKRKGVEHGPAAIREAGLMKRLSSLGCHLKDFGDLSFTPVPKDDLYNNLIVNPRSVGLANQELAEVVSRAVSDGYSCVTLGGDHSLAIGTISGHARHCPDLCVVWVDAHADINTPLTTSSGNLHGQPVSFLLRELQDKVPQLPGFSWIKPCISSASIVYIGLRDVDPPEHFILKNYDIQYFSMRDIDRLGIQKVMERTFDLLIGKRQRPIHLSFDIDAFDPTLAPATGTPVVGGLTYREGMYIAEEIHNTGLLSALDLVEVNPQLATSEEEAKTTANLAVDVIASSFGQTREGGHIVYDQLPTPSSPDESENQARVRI

[8] = target: T4, Proteasome subunit beta (Trypanosoma cruzi) (UniProt O96673); test: Trypanosoma cruzi proteasome chymotrypsin-like activity (TcProtChymo) assay.; also: in the data most compounds retested in dose-response had high values; format: functional; details: 9.37 µM
T4 sequence (whole entry): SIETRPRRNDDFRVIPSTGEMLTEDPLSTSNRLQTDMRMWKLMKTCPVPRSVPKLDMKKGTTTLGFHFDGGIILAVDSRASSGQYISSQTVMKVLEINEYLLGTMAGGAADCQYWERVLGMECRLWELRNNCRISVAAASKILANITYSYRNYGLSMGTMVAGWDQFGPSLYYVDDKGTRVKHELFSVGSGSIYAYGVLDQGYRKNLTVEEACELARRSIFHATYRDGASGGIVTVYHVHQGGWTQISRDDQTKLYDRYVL

[9] = species: Homo sapiens; test: To identify inhibition of the IFN signalling (Jak-Stat) pathway via expression of an eGFP reporter gene under the control of an IFN-stimulated response element (ISRE) containing MxA promoter.; format: functional; details: 30 µM
[10] = target: Shiga toxin 2 (Escherichia coli O157:H7) (UniProt P09385+P09386); test: E. coli 0.157:H7 Shiga Toxin SOP - stx2 screening assay; format: functional; details: 30 µM
[11] = target: T5, Tyrosyl-tRNA synthetase, putative (Trypanosoma cruzi (strain CL Brener)) (UniProt Q4DSP6); test: Trypanosoma cruzi tyrosyl tRNA synthetase (TcYRS) _High Tyrosine SOP; format: functional; details: 30 µM; also: in the data most compounds retested in dose-response had high values
T5 sequence (whole entry): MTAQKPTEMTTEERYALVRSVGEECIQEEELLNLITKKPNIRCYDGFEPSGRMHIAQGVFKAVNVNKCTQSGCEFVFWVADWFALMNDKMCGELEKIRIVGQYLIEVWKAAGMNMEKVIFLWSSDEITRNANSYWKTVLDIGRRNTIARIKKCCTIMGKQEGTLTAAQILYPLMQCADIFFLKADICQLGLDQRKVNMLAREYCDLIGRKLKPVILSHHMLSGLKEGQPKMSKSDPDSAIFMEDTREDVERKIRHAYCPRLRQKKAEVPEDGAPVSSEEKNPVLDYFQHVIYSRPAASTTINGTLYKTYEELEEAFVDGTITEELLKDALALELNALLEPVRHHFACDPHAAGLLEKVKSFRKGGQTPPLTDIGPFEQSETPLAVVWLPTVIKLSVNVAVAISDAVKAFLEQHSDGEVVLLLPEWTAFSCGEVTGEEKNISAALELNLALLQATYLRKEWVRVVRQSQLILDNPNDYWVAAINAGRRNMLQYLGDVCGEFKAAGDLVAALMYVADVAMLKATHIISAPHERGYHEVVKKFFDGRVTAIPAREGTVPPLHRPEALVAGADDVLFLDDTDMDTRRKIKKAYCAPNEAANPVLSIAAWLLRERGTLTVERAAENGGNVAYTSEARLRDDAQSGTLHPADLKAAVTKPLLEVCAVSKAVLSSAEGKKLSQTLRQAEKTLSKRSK

[12] = target: T5, Tyrosyl-tRNA synthetase, putative (Trypanosoma cruzi (strain CL Brener)); test: Trypanosoma cruzi tyrosyl tRNA synthetase (TcYRS) SOP; format: functional; details: 30 µM
[13] = target: Chromo domain-containing protein 1 (Saccharomyces cerevisiae (strain ATCC 204508 / S288c) (Baker's yeast)) (UniProt P32657); test: ScCHD-1 Enzyme Inhibition Assay; format: functional; details: 30 µM; also: in the data most compounds retested in dose-response had high values
Sequence of Chromo domain-containing protein 1 (Saccharomyces cerevisiae (strain ATCC 204508 / S288c) (Baker's yeast)) (P32657 whole entry, the tested form may be a part): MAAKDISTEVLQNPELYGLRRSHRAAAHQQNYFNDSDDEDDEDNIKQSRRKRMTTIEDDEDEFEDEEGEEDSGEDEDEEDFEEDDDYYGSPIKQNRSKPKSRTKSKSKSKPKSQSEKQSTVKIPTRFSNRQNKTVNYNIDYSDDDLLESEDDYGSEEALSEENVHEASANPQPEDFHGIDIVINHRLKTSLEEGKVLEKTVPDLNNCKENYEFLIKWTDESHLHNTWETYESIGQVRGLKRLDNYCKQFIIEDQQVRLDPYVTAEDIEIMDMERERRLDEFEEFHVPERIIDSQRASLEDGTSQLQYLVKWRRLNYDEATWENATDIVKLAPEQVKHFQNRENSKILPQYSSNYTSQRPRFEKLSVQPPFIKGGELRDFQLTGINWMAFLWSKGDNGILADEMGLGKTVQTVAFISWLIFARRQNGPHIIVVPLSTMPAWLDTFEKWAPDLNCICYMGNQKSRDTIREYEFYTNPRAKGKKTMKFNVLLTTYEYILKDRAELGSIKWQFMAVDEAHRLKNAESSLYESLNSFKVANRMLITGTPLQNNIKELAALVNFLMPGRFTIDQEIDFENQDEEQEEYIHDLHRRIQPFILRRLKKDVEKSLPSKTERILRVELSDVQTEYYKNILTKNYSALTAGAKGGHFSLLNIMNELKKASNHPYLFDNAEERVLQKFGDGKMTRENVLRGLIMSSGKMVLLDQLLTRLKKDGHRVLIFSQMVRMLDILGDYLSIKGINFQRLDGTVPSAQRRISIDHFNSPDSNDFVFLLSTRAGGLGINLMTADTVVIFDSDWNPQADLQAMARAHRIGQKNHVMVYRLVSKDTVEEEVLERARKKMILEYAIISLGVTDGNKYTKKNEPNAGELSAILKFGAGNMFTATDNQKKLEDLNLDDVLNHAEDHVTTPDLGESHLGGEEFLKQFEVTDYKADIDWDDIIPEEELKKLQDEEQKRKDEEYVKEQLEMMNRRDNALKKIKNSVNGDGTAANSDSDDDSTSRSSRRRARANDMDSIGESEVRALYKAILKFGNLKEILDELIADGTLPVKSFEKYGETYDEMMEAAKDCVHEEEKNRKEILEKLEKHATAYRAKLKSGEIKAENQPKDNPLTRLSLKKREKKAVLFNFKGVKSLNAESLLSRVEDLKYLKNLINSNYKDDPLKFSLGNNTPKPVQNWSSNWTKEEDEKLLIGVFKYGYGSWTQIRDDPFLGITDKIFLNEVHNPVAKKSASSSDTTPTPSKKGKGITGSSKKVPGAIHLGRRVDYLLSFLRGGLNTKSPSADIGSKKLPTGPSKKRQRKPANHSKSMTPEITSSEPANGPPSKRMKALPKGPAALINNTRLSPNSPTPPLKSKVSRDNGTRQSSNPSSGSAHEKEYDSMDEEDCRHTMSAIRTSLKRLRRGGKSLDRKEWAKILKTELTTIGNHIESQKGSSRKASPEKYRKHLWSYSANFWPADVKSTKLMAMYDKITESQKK

Sequence of Protein translocase subunit SecA (Escherichia coli (strain K12)) (P10408 whole entry): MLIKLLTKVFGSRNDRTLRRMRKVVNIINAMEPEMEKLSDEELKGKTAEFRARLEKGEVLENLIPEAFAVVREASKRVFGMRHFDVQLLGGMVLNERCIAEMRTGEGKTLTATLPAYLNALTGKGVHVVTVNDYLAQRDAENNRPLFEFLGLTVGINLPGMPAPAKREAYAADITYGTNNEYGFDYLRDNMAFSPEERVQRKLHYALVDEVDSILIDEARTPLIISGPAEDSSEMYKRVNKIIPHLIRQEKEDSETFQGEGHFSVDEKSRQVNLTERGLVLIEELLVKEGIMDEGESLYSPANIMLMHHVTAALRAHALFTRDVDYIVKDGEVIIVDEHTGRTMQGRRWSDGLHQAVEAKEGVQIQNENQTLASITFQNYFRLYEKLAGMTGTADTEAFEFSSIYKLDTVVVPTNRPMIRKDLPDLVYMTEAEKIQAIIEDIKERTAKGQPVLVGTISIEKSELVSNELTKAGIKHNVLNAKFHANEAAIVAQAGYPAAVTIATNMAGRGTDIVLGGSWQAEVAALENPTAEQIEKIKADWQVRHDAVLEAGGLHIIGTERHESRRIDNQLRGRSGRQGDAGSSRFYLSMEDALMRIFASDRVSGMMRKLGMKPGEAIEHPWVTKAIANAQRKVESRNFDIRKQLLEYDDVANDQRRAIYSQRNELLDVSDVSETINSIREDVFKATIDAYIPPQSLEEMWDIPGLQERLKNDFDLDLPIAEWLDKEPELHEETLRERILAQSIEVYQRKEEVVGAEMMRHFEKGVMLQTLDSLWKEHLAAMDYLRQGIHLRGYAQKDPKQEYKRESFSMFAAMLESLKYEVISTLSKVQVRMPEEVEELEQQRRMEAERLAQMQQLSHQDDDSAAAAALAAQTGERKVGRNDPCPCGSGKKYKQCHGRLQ
Sequence of Sialic acid-binding Ig-like lectin 9 (Homo sapiens) (Q9Y336 whole entry): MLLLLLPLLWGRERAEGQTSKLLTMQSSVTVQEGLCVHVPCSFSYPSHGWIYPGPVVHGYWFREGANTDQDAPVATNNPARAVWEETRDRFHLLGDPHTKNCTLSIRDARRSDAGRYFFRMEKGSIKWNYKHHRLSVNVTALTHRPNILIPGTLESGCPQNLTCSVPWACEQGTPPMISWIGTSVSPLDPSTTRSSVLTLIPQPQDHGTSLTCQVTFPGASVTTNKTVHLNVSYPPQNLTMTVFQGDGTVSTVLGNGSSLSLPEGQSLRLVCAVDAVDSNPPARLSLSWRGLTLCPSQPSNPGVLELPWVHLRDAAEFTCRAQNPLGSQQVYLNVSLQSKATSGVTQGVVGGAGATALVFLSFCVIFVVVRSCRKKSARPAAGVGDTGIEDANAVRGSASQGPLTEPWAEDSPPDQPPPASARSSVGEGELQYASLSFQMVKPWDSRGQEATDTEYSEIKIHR

SMILES	Percent Effect [1]	Percent Effect [2]	Percent Effect [3]	Percent Effect [4]	Percent Effect [5]	Percent Effect [6]	Percent Effect [7]	Percent Effect [8]	Percent Effect [9]	Percent Effect [10]	Percent Effect [11]	Percent Effect [12]	Percent Effect [13]
c1cnc(NC[C@@H]2CCC[C@@H]3CN(Cc4cc[nH]n4)C[C@@H]32)nc1	-1.01%	10.8%	-0.521%	-5.7%	-5.33%	5.66%	4.17%	7.69%	6.51%	-15%	10.9%	15.8%	-6.02%
COc1cccc(CNC(C)Cn2cccn2)c1OC (configuration not stated)	-0.666%	2.6%	6.86%	1.22%	3.25%	-0.749%	1.42%	2.37%	7.27%	0.638%	1.94%	0%	-2.46%
C[C@H]1C[C@@H]2CCN(Cc3ccccn3)C[C@H]2O1	-1.13%	0%	-1.48%	92%	-0.495%	1.27%	1.59%	10.5%	7.67%	-4.58%	-2.16%	-5.13%	-8.15%
Cc1c(CC(=O)N2CCN(CC(F)(F)F)CC2)nnn1-c1ccccc1	-3.34%	10.4%	12.8%	-2.43%	2.86%	-2.65%	2.76%	10.8%	11.9%	-45.5%	4.3%	8.64%	-1.92%
